The text below walks through data of PMC12820563, “FoxP3 forms a head-to-head dimer in vivo and stabilizes its multimerization on adjacent microsatellites”.

In all, about 16,000 sequences were measured (“rpm ratio (pull-down/input)”: median about 0.94, highest 2% from about 1.7 on). This excerpt belongs to a sample that is enriched for the highest values.

The target of the test is T1, MBP-FoxP1dN (Mus musculus, UniProt P58462 326-579).
T1 sequence: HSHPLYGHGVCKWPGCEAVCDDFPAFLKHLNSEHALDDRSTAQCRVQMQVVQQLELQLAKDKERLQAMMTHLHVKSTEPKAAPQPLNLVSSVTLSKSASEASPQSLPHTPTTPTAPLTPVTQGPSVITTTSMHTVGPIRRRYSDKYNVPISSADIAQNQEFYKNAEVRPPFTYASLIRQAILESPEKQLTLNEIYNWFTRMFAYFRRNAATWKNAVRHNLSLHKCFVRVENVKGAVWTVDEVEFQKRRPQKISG
Put plainly: PD-seq (MBP pull-down with sequencing); 20 mM Tris-HCl pH 7.5, 100 mM NaCl, 1.5 mM MgCl2, 0.4 uM protein, 0.1 uM dsDNA library, 30 min, room temperature, amylose pull-down; high values mean tight binding. As to conditions: protein: recombinant; tags: His6-MBP; chain copies: 2; dsDNA, one strand shown. In a few lines: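 Binding is reads-per-million enrichment of pull-down over input, with replicates pooled. It comes from 30 min room-temperature incubation in Tris pH 7.5 buffer with NaCl and MgCl2 of 0.4 µM His6-MBP-tagged, N-terminally truncated mouse FoxP3 or FoxP1 fragment from E. coli with 0.1 µM Klenow-filled degenerate double-stranded DNA library, followed by amylose resin capture, three washes and Illumina sequencing of the released DNA.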
Regarding “GATGATTGTTCTCCCAGCTGATGAATTTGCCGGATCGAGTAAACAAATTTTCCTAATCTTTCTGTTCAAGCGCCATCTAC”, the binding signal is 0.839 RPM ratio (pull-down/input).

Consider “GATGATTGTTCTCCCAGCTGATGAATTCGAGTGGTCGAGTAAACAAATTTTCCTAATCTTTCTGTTCAAGCGCCATCTAC”, for which the binding signal was 0.752 RPM ratio (pull-down/input).

As to “GATGATTGTTCTCCCAGCTGATGAATTTACCAAATCGAGTAAACAAATTTTCCTAATCTTTCTGTTCAAGCGCCATCTAC”, the binding signal was 1.65 RPM ratio (pull-down/input).

For “GATGATTGTTCTCCCAGCTGATGAATTTGAGTTATCGAGTAAACAAATTTTCCTAATCTTTCTGTTCAAGCGCCATCTAC”, the binding signal was 1.04 RPM ratio (pull-down/input).

Take “GATGATTGTTCTCCCAGCTGATGAATTCTTTAGGTCGAGTAAACAAATTTTCCTAATCTTTCTGTTCAAGCGCCATCTAC”: the binding signal was 0.821 RPM ratio (pull-down/input).

Turning to “GATGATTGTTCTCCCAGCTGATGAATTCGTTGGGTCGAGTAAACAAATTTTCCTAATCTTTCTGTTCAAGCGCCATCTAC”, the binding signal was 0.781 RPM ratio (pull-down/input).

As for “GATGATTGTTCTCCCAGCTGATGAATTCCATGTGTCGAGTAAACAAATTTTCCTAATCTTTCTGTTCAAGCGCCATCTAC”, the binding signal is 0.939 RPM ratio (pull-down/input).

“GATGATTGTTCTCCCAGCTGATGAATTGTTGATTTCGAGTAAACAAATTTTCCTAATCTTTCTGTTCAAGCGCCATCTAC”: the binding signal was 2.42 RPM ratio (pull-down/input).

In the case of “GATGATTGTTCTCCCAGCTGATGAATTACGGGCATCGAGTAAACAAATTTTCCTAATCTTTCTGTTCAAGCGCCATCTAC”, the binding signal was 1.11 RPM ratio (pull-down/input).

As to “GATGATTGTTCTCCCAGCTGATGAATTTATATTGTCGAGTAAACAAATTTTCCTAATCTTTCTGTTCAAGCGCCATCTAC”, the binding signal is 2.36 RPM ratio (pull-down/input).

As for “GATGATTGTTCTCCCAGCTGATGAATTGCAAACATCGAGTAAACAAATTTTCCTAATCTTTCTGTTCAAGCGCCATCTAC”, the binding signal was 2.29 RPM ratio (pull-down/input).

“GATGATTGTTCTCCCAGCTGATGAATTATGTATATCGAGTAAACAAATTTTCCTAATCTTTCTGTTCAAGCGCCATCTAC”: the binding signal is 1.79 RPM ratio (pull-down/input).

For the sequence “GATGATTGTTCTCCCAGCTGATGAATTTATTTTATCGAGTAAACAAATTTTCCTAATCTTTCTGTTCAAGCGCCATCTAC”, the binding signal is 1.46 RPM ratio (pull-down/input).

Turning to “GATGATTGTTCTCCCAGCTGATGAATTTATCTAATCGAGTAAACAAATTTTCCTAATCTTTCTGTTCAAGCGCCATCTAC”, the binding signal is 1.32 RPM ratio (pull-down/input).

With “GATGATTGTTCTCCCAGCTGATGAATTTGTAGTATCGAGTAAACAAATTTTCCTAATCTTTCTGTTCAAGCGCCATCTAC”, the binding signal is 1.47 RPM ratio (pull-down/input).

Take “GATGATTGTTCTCCCAGCTGATGAATTATTGTGATCGAGTAAACAAATTTTCCTAATCTTTCTGTTCAAGCGCCATCTAC”: the binding signal is 1.76 RPM ratio (pull-down/input).

Consider “GATGATTGTTCTCCCAGCTGATGAATTCCAGGGTTCGAGTAAACAAATTTTCCTAATCTTTCTGTTCAAGCGCCATCTAC”, for which the binding signal was 0.729 RPM ratio (pull-down/input).

As to “GATGATTGTTCTCCCAGCTGATGAATTCGGTTTCTCGAGTAAACAAATTTTCCTAATCTTTCTGTTCAAGCGCCATCTAC”, the binding signal was 0.847 RPM ratio (pull-down/input).

As for “GATGATTGTTCTCCCAGCTGATGAATTTACATAATCGAGTAAACAAATTTTCCTAATCTTTCTGTTCAAGCGCCATCTAC”, the binding signal was 1.76 RPM ratio (pull-down/input).

Turning to “GATGATTGTTCTCCCAGCTGATGAATTCTCTTTGTCGAGTAAACAAATTTTCCTAATCTTTCTGTTCAAGCGCCATCTAC”, the binding signal was 0.834 RPM ratio (pull-down/input).

“GATGATTGTTCTCCCAGCTGATGAATTTTGCGCGTCGAGTAAACAAATTTTCCTAATCTTTCTGTTCAAGCGCCATCTAC”: the binding signal was 1.04 RPM ratio (pull-down/input).

As for “GATGATTGTTCTCCCAGCTGATGAATTACATAAATCGAGTAAACAAATTTTCCTAATCTTTCTGTTCAAGCGCCATCTAC”, the binding signal was 1.64 RPM ratio (pull-down/input).

For “GATGATTGTTCTCCCAGCTGATGAATTTTCCCTATCGAGTAAACAAATTTTCCTAATCTTTCTGTTCAAGCGCCATCTAC”, the binding signal was 0.937 RPM ratio (pull-down/input).

For “GATGATTGTTCTCCCAGCTGATGAATTTCATAAATCGAGTAAACAAATTTTCCTAATCTTTCTGTTCAAGCGCCATCTAC”, the binding signal is 1.05 RPM ratio (pull-down/input).

With “GATGATTGTTCTCCCAGCTGATGAATTGTTGTCGTCGAGTAAACAAATTTTCCTAATCTTTCTGTTCAAGCGCCATCTAC”, the binding signal is 2.33 RPM ratio (pull-down/input).

For “GATGATTGTTCTCCCAGCTGATGAATTACTGATTTCGAGTAAACAAATTTTCCTAATCTTTCTGTTCAAGCGCCATCTAC”, the binding signal was 1.24 RPM ratio (pull-down/input).

In the case of “GATGATTGTTCTCCCAGCTGATGAATTGGTCCCATCGAGTAAACAAATTTTCCTAATCTTTCTGTTCAAGCGCCATCTAC”, the binding signal was 0.976 RPM ratio (pull-down/input).

On to “GATGATTGTTCTCCCAGCTGATGAATTAGTTAGTTCGAGTAAACAAATTTTCCTAATCTTTCTGTTCAAGCGCCATCTAC”, for which the binding signal was 0.968 RPM ratio (pull-down/input).

As for “GATGATTGTTCTCCCAGCTGATGAATTGAAAACATCGAGTAAACAAATTTTCCTAATCTTTCTGTTCAAGCGCCATCTAC”, the binding signal was 1.8 RPM ratio (pull-down/input).

In the case of “GATGATTGTTCTCCCAGCTGATGAATTGTGTTCTTCGAGTAAACAAATTTTCCTAATCTTTCTGTTCAAGCGCCATCTAC”, the binding signal was 1.33 RPM ratio (pull-down/input).

Take “GATGATTGTTCTCCCAGCTGATGAATTTCTGTATTCGAGTAAACAAATTTTCCTAATCTTTCTGTTCAAGCGCCATCTAC”: the binding signal is 1.3 RPM ratio (pull-down/input).

As for “GATGATTGTTCTCCCAGCTGATGAATTATTGCTATCGAGTAAACAAATTTTCCTAATCTTTCTGTTCAAGCGCCATCTAC”, the binding signal was 1.3 RPM ratio (pull-down/input).

“GATGATTGTTCTCCCAGCTGATGAATTGTATACGTCGAGTAAACAAATTTTCCTAATCTTTCTGTTCAAGCGCCATCTAC”: the binding signal was 1.82 RPM ratio (pull-down/input).
